Results taken from ChEMBL document CHEMBL1961873, “Compounds: GSK PKIS; Assays: Nanosyn kinase panel” (2012).

Experiments:
[1] = biological target: Serine/threonine-protein kinase MARK2 (Homo sapiens) (UniProt Q7KZI7); conditions: at 1 µM
[2] = biological target: PAS domain-containing serine/threonine-protein kinase (Homo sapiens) (UniProt Q96RG2); conditions: at 0.1 µM
[3] = biological target: PAS domain-containing serine/threonine-protein kinase (Homo sapiens) (UniProt Q96RG2); conditions: at 1 µM
[4] = biological target: Phosphorylase b kinase gamma catalytic chain, skeletal muscle/heart isoform (Homo sapiens) (UniProt Q16816); conditions: at 0.1 µM
Chain of Phosphorylase b kinase gamma catalytic chain, skeletal muscle/heart isoform (Homo sapiens) (Q16816 whole entry, looked up, canonical isoform): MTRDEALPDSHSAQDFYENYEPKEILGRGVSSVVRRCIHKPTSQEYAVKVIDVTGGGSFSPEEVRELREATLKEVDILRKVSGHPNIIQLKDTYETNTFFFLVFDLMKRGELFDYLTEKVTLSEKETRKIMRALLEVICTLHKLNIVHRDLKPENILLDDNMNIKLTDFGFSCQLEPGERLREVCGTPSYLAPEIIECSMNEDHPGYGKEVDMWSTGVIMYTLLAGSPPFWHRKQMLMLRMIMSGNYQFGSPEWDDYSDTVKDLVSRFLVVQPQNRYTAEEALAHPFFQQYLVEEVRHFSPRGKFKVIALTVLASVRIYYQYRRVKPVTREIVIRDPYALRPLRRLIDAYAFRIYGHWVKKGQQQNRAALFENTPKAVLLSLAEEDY

[5] = biological target: Phosphorylase b kinase gamma catalytic chain, skeletal muscle/heart isoform (Homo sapiens) (UniProt Q16816); conditions: at 1 µM
[6] = biological target: T1, Phosphorylase b kinase gamma catalytic chain, liver/testis isoform (Homo sapiens) (UniProt P15735); conditions: at 0.1 µM
T1 sequence (whole entry): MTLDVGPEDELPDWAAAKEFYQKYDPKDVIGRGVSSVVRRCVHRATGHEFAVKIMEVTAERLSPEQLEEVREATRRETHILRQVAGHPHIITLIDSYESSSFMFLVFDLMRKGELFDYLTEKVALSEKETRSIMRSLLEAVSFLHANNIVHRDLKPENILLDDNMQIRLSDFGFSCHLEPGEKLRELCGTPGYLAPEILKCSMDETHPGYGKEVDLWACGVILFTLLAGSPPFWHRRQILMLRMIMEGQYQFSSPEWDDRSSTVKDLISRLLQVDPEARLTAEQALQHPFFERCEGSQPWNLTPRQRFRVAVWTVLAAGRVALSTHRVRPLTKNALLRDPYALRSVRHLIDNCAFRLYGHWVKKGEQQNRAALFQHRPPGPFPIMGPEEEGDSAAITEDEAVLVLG

[7] = biological target: T1, Phosphorylase b kinase gamma catalytic chain, liver/testis isoform (Homo sapiens); conditions: at 1 µM
[8] = biological target: Serine/threonine-protein kinase pim-1 (Homo sapiens) (UniProt P11309); conditions: at 0.1 µM
Chain of Serine/threonine-protein kinase pim-1 (Homo sapiens) (P11309 whole entry, looked up): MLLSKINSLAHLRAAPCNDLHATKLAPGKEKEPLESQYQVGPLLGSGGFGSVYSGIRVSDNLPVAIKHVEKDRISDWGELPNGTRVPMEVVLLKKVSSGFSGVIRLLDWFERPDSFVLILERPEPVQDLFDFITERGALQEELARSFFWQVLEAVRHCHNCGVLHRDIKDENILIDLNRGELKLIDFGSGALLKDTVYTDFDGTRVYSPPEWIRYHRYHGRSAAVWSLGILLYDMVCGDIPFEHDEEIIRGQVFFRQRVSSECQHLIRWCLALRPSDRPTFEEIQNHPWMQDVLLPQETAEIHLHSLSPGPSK

[9] = biological target: Serine/threonine-protein kinase pim-1 (Homo sapiens) (UniProt P11309); conditions: at 1 µM
[10] = biological target: Serine/threonine-protein kinase pim-2 (Homo sapiens) (UniProt Q9P1W9); conditions: at 0.1 µM
Chain of Serine/threonine-protein kinase pim-2 (Homo sapiens) (Q9P1W9 whole entry, looked up): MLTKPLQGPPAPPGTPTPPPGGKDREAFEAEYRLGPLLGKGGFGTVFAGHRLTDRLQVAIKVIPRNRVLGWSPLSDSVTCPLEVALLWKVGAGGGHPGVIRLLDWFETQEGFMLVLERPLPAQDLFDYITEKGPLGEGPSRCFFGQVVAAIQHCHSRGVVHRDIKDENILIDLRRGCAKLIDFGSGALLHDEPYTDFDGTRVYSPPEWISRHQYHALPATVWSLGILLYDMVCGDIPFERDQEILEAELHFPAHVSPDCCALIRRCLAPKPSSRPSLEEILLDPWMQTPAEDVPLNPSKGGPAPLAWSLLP

[11] = biological target: Serine/threonine-protein kinase pim-2 (Homo sapiens) (UniProt Q9P1W9); conditions: at 1 µM
[12] = biological target: Serine/threonine-protein kinase pim-3 (Homo sapiens) (UniProt Q86V86); conditions: at 0.1 µM
[13] = biological target: Serine/threonine-protein kinase pim-3 (Homo sapiens) (UniProt Q86V86); conditions: at 1 µM
[14] = biological target: T2, MAP kinase-activated protein kinase 5 (Homo sapiens) (UniProt Q8IW41); conditions: at 0.1 µM
T2 sequence (whole entry): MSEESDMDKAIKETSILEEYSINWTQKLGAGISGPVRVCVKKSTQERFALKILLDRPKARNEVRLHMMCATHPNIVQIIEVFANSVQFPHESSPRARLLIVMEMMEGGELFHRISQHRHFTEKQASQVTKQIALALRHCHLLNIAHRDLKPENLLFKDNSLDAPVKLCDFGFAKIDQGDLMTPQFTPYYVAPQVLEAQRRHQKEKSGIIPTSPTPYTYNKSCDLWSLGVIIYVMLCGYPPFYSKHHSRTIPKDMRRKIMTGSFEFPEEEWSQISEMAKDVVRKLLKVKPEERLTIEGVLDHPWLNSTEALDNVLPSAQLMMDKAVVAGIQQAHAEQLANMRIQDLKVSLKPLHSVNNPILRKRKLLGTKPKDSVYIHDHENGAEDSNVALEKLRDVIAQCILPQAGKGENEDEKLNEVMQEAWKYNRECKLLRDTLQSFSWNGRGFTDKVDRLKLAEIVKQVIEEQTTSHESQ

[15] = biological target: T2, MAP kinase-activated protein kinase 5 (Homo sapiens); conditions: at 1 µM
[16] = biological target: Serine/threonine-protein kinase SIK1 (Homo sapiens) (UniProt P57059); conditions: at 0.1 µM
Chain of Serine/threonine-protein kinase SIK1 (Homo sapiens) (P57059 whole entry): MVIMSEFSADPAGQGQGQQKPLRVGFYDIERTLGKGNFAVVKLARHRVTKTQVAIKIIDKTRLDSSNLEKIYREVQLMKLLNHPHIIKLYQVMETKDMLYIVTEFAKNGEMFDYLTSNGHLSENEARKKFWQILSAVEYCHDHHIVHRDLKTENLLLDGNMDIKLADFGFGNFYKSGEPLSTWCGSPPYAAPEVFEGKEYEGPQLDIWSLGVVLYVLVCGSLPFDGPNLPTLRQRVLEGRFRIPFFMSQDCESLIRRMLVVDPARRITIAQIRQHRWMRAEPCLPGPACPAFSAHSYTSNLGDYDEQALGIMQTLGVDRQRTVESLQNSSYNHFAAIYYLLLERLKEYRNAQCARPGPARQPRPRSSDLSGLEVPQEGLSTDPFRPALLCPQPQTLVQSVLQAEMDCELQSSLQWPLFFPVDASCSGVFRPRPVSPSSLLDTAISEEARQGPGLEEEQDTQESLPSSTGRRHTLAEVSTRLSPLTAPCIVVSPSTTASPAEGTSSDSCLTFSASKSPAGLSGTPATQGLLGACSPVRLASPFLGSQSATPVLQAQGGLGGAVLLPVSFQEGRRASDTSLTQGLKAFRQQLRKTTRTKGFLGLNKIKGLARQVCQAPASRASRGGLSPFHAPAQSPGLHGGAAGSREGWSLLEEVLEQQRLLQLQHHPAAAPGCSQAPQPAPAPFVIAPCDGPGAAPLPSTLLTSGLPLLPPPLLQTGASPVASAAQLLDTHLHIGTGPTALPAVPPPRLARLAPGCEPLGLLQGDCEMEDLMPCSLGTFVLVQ

[17] = biological target: Serine/threonine-protein kinase SIK1 (Homo sapiens) (UniProt P57059); conditions: at 1 µM
[18] = biological target: Serine/threonine-protein kinase SIK2 (Homo sapiens) (UniProt Q9H0K1); conditions: at 0.1 µM
Chain of Serine/threonine-protein kinase SIK2 (Homo sapiens) (Q9H0K1 whole entry, looked up): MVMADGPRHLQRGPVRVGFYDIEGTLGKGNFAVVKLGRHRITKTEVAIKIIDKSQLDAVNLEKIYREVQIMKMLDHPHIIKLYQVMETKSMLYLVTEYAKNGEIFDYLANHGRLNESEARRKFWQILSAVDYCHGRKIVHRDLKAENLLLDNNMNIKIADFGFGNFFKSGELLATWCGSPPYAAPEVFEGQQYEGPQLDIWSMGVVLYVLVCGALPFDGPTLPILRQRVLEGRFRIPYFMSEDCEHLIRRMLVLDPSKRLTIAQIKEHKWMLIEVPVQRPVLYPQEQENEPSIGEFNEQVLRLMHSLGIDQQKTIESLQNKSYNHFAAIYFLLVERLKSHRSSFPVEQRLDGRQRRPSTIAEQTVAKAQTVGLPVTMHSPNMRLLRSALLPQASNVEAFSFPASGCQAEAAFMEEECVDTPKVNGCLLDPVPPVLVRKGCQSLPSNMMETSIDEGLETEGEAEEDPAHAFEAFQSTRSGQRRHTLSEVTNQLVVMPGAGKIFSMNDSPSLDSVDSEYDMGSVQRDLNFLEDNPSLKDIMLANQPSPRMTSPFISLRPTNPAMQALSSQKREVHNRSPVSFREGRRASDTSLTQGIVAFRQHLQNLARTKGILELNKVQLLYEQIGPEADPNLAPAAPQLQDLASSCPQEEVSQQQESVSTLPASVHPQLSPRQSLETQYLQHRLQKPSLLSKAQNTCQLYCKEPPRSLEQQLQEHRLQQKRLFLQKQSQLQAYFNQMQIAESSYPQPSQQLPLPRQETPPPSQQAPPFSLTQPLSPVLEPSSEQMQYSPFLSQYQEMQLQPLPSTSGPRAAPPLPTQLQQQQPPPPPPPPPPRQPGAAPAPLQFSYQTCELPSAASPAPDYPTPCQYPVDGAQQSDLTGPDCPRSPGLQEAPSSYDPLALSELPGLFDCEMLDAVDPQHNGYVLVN

[19] = biological target: Serine/threonine-protein kinase SIK2 (Homo sapiens) (UniProt Q9H0K1); conditions: at 1 µM
[20] = biological target: T3, Serine/threonine-protein kinase TBK1 (Homo sapiens) (UniProt Q9UHD2); conditions: at 0.1 µM;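 further: values are the mean TBK1 inhibition, taken from the GSK PKIS screening data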
T3 sequence (whole entry): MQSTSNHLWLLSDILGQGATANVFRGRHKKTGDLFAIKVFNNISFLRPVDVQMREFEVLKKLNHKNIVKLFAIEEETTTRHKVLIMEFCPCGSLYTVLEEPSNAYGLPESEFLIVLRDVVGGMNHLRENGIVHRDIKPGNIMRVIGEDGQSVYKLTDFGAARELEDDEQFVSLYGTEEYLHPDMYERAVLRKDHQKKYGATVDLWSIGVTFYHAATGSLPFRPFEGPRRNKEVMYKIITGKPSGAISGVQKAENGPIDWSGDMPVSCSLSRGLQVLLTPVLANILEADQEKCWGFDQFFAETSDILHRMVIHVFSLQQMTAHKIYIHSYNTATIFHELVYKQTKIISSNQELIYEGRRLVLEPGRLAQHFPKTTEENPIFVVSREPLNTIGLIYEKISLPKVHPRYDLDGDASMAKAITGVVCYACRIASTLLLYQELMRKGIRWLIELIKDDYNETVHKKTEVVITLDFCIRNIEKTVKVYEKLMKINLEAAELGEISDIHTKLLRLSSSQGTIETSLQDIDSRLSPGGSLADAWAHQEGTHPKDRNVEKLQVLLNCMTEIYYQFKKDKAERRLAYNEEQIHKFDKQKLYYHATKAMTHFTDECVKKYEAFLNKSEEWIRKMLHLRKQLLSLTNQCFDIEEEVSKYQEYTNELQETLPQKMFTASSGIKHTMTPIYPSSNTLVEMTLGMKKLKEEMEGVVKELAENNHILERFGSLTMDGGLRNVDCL

Chain of Serine/threonine-protein kinase MARK2 (Homo sapiens) (Q7KZI7 whole entry, the tested form may be a part): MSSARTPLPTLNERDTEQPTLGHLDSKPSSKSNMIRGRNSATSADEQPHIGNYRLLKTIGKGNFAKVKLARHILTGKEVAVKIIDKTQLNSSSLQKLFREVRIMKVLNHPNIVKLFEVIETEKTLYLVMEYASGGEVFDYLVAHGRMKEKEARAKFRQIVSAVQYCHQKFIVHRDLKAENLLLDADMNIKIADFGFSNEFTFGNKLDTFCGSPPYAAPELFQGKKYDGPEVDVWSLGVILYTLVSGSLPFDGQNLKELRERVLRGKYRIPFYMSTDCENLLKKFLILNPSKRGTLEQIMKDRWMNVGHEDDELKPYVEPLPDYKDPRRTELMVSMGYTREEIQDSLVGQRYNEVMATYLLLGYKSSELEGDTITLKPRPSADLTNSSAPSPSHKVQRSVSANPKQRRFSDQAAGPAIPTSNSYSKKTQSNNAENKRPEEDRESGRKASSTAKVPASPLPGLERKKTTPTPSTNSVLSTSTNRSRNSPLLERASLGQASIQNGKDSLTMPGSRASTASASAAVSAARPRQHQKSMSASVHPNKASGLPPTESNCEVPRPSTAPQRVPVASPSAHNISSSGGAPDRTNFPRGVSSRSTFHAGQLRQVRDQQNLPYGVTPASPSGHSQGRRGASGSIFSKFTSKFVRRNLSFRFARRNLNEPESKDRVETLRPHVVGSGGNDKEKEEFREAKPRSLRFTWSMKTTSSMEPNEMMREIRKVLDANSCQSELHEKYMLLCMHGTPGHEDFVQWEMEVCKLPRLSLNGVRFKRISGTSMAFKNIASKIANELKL

Row | SMILES | inhibition [1] [%] | inhibition [2] [%] | inhibition [3] [%] | inhibition [4] [%] | inhibition [5] [%] | inhibition [6] [%] | inhibition [7] [%] | inhibition [8] [%] | inhibition [9] [%] | inhibition [10] [%] | inhibition [11] [%] | inhibition [12] [%] | inhibition [13] [%] | inhibition [14] [%] | inhibition [15] [%] | inhibition [16] [%] | inhibition [17] [%] | inhibition [18] [%] | inhibition [19] [%] | inhibition [20] [%]
1 | CCOc1nccc2c1nc(-c1nonc1N)n2CC | 1.46 | 1.66 | 5.36 | 3.39 | 5.97 | 4.34 | 9.55 | 0.76 | 2.04 | 0.25 | 1.49 | 3.33 | 5.37 | 2.15 | 3.99 | 4.04 | 5.99 | 4.45 | 9.31 | 1.76
2 | COc1cc(Nc2nccc(-c3cnn4ncccc34)n2)cc(OC)c1 | 20 | 0.79 | -0.31 | 7.9 | 39.2 | 2.69 | 15.6 | 1.41 | 6.3 | 1.22 | 6.78 | 4.42 | 10.6 | 0.14 | 1.55 | 8.12 | 32.3 | 3.15 | 39.1 | 3.49
3 | COC(=O)c1cncc(/C=C/c2c(C)cc(O)cc2C)c1 | -0.07 | -0.51 | 1.51 | 1.77 | 4.16 | 4.23 | 6.97 | 1.57 | 1.55 | -0.56 | 0.09 | 0.93 | 3.35 | 1.73 | 2.57 | 19.2 | 84.3 | 5.81 | 20 | 1.26
4 | Nc1ccc(C#Cc2cncnc2Nc2ccc(OCc3cccc(F)c3)c(Cl)c2)cc1 | 0.46 | 1.09 | 1.56 | 4.22 | 2.49 | 3.68 | 4.32 | 0.21 | 1.21 | 0.43 | 0.51 | -0.08 | 1.14 | 1.7 | 0.75 | 5.15 | 2.18 | -0.99 | 5.08 | 2.5
5 | NS(=O)(=O)c1ccc(NC=C2C(=O)Nc3ccc4ncsc4c32)cc1 | 46.2 | 0.44 | -0.6 | 20.3 | 66.4 | 8.94 | 32.1 | 2.48 | 9.5 | 1.26 | 5.46 | 2.4 | 13.1 | 2.33 | 13.9 | 5.99 | 34.1 | 9.07 | 40.7 | 13.4
6 | CN(C)c1cc2c(Nc3ccc4c(cnn4Cc4ccccc4)c3)ncnc2cn1 | 0.46 | 0.31 | -1.1 | 2.72 | 4.62 | 3.31 | 1.97 | -0.22 | 1.78 | -0.29 | 0.31 | -0.8 | 0.43 | 0.61 | 0.28 | 3.9 | 4.59 | 2.41 | 4.92 | 1.07
7 | Cc1ccc(Nc2ccnc(Nc3cccc(C(N)=O)c3)n2)cc1O | 3.99 | 0.66 | 0.18 | 1.96 | 10.4 | 4.75 | 6.26 | 0.14 | 1.49 | -4.07 | -3.06 | 0.18 | 1.91 | 1.13 | 1.29 | 29.8 | 80.2 | 13.1 | 53.5 | 2.74
8 | CCS(=O)(=O)c1ccc(OC)c(Nc2nccc(N(C)c3ccc4c(C)n[nH]c4c3)n2)c1 | 3.54 | -0.44 | 0.34 | 6.38 | 6.76 | 6.39 | 4.62 | 1.18 | 1.44 | 0.05 | 0.56 | -0.02 | 0.25 | 1.5 | 1.32 | 3.91 | 23.5 | -0.54 | 7.47 | 2.62
9 | COC(=O)Nc1nc2cc(Oc3ccc(NC(=O)Nc4cccc(Br)c4)cc3)ccc2[nH]1 | 0.27 | 0.17 | 1.67 | 3.04 | 4.55 | 3.62 | 2.45 | -0.51 | 0.21 | -0.42 | -0.13 | -0.57 | 0.5 | 1.32 | 1.31 | 7.8 | 11.9 | -0.32 | 7.96 | -1.34
10 | CN(C)CCCn1c(-c2nonc2N)nc2cnccc21 | 2.24 | -0.11 | -0.83 | 2.33 | 2.88 | 4.54 | 2.43 | 2.81 | 18.9 | -0.04 | 0.24 | -0.78 | 1.03 | 0.98 | -0.25 | 3.24 | 8.57 | -0.97 | 5.74 | 1.24
